# PubChem BioAssay (EPA / NIEHS)
# Records with an inconclusive call do not appear. Active and inactive are the calls of the source. How the source made its calls: active means hit-call score of the fitted dose curve at least 0.9, where 1 is the maximum; inconclusive means response in the unintended direction; inactive means score below 0.9.
# Target: Peroxisome proliferator-activated receptor gamma (Homo sapiens) (UniProt P37231)
# Experiment: ATG_PPARg_TRANS: Attagene TRANS-FACTORIAL HepG2 Assay for human Peroxisome Proliferator-activated Receptor-gamma (PPARg) (AID 2283007)
# Protocol: ATG_TRANS is a cell-based, multiplexed-readout assay that uses HepG2, a human liver cell line, with measurements taken at 24 hours after chemical dosing in a 24-well plate.ATG_PPARg_TRANS is one of 30 assay component(s) measured or calculated from the ATG_TRANS assay. It is designed to make measurements of mRNA induction, a form of inducible reporter, as detected with fluorescence intensity signals by Reverse transcription polymerase chain reaction (RT-PCR) and Capillary electrophoresis technology.Data from the assay component ATG_PPARg_TRANS was analyzed into 1 assay endpoint. This assay endpoint, ATG_PPARg_TRANS, was analyzed in the positive analysis fitting direction relative to DMSO as the negative control and baseline of activity. Using a type of inducible reporter, measures of mRNA for gain-of-signal activity can be used to understand the reporter gene at the transcription factor-level as they relate to the gene PPARG. Furthermore, this assay endpoint can be referred to as a primary readout, because this assay has produced multiple assay endpoints where this one serves a reporter gene function. To generalize the intended target to other relatable targets, this assay endpoint is annotated to the nuclear receptor intended target family, where the subfamily is non-steroidal.
# Human liver HepG2 cells are transiently transfected with multiple reporter transcription units (MRTUs) in 6-well plates using FuGene 6 reagent (Roche; 3 ml FuGene/1 mg DNA). The MRTU constructs are regulated by a cis-regulating element (promoter). […] A major difference between the CIS and TRANS system is that in CIS activities of endogenous TFs are measured, whereas the TRANS assay evaluates changes in activities of exogenous, chimeric NR-Gal4 proteins. […] At the end of 24 hour incubation, total RNA was isolated using TriZol reagent (Invitrogen). The isolated RNA is then reverse-transcribed using oligo(dT) primer and Mo-MLV reverse transcriptase (Invitrogen) with DNAse I (Ambion) treatment for 30 min. The one-tenth of the produced cDNA was amplified by PCR using Taq DNA polymerase (Invitrogen) and two reporter sequence-specific primers. The PCR products were fluorescently labeled by primer extension with 6-arboxyfluorescein (6-FAM) 5'-labeled reporter sequence-specific primer (2 min at 95 C, 20 s at 68 C and 10 min at 72 C) and these products were digested with 5U of HpaI (New England Biolabs) for 2h at 37 C. The fragments were purified using Qiaquick PCR columns (Qiagen), analyzed on an ABI 3130xL genetic analyzer (Applied Biosystems) with peak positions identified by using a set of X-rhodamine (ROX)-labeled MapMarker1000 molecular weight standards (BioVentures). The raw capillary electrophoresis data was processed using Attagraph software (Attagene).
# Chain of Peroxisome proliferator-activated receptor gamma (Homo sapiens) (P37231 whole entry, looked up): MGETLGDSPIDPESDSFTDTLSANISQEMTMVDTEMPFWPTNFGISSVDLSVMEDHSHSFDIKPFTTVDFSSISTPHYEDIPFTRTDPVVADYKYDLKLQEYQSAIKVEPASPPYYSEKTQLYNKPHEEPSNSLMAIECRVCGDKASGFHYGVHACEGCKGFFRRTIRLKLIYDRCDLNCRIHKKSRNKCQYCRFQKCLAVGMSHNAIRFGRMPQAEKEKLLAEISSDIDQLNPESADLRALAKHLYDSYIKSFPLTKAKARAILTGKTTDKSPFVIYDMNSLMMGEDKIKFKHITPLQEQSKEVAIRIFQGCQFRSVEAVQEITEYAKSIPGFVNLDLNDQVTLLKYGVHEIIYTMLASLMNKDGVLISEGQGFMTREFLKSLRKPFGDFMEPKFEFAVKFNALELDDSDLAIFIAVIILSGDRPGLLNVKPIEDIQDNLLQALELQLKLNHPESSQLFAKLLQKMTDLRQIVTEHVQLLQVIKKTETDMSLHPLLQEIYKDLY
SMILES,outcome,AC50
CCOCOCC,inactive,
N#Cc1ccccc1O,inactive,
CCCCCCCCCc1ccc(OCCO)cc1,inactive,
CC(C)CCCC(C)CCO (stereo not given),inactive,
Cc1ccc([N+](=O)[O-])c(C)c1,inactive,
Oc1ccc2c(c1)CCC2,inactive,
O=S(=O)(O)CCC(F)(F)C(F)(F)C(F)(F)C(F)(F)F,inactive,
C=CC(=O)OCC(F)(F)C(F)(F)C(F)(F)COC(=O)C=C,,2.69 µM (active)
COC(=O)c1ccc(C=O)cc1,inactive,
C=CC(=O)OCCC(F)(F)C(F)(F)C(F)(F)C(F)(F)F,inactive,
CC1CCCCC1,inactive,
Brc1nc2ccccc2s1,,23.5 µM (active)
O=C1C=CC(=O)N1c1ccc(Cc2ccc(N3C(=O)C=CC3=O)cc2)cc1,inactive,
O=C(O)C(F)(F)C(F)(F)C(F)(F)OC(F)(C(F)(F)F)C(F)(F)F,,101 µM (active)
CCN(CC)c1ccc(C=O)cc1,inactive,
O=C(O)C(F)(F)OC(F)(F)C(F)(F)OC(F)(F)C(F)(F)OC(F)(F)F,,17.9 µM (active)
C#CC(O)CCC (stereo not given),inactive,
O=C(c1ccccc1)c1ccc(Cl)cc1,,51.6 µM (active)
CCc1cccc(C)c1N(C(=O)C(=O)O)C(C)COC (stereo not given),inactive,
O=C1C=CC(=O)N1c1ccccc1,inactive,

SMILES,outcome,AC50
CCN(CC)c1ccc(C=O)c(O)c1,,15.3 µM (active)
CCC/C=C/CO,inactive,
O=C(O)C(F)(F)C(F)(F)C(F)(F)C(=O)O,,84.1 µM (active)
CCOC(=O)C1CC(=O)C(=C(O)C2CC2)C(=O)C1 (stereo not given),inactive,
O=C(O)CCC(F)(F)C(F)(F)C(F)(F)F,inactive,
FC(F)(F)C(F)(F)C(F)(F)CC1CO1 (stereo not given),inactive,
CCN=C1C=CC(=C(c2ccc(N(CC)CC)cc2)c2ccc(N(CC)CC)cc2)c2ccccc21,inactive,
Cc1cc(O)c(C(C)(C)C)cc1C(C)(C)C,inactive,
CCC(C)CO (stereo not given),inactive,
C=C(C)C(=O)OCC(F)(F)C(F)(F)C(F)(F)C(F)F,inactive,
Oc1ccc(C2(c3ccc(O)c(C4CCCCC4)c3)CCCCC2)cc1C1CCCCC1,,2.92 µM (active)
CCN(CC)c1ccc(N=Nc2ccccc2)cc1,,4.67 µM (active)
CCCCCCCCCCCC(=O)Cl,,72.9 µM (active)
O=C(F)C1(F)C(F)(F)C(F)(F)C(F)(F)C(F)(F)C1(F)F,inactive,
O=C(Cl)C(F)(F)C(F)(F)C(F)(F)C(F)(F)C(F)(F)C(F)(F)C(F)(F)F,,55.1 µM (active)
CN1CN(C)CN(C)C1,inactive,
CCOC(OCC)OCC,inactive,
CCN=c1cc2oc3cc(NCC)c(C)cc3c(-c3ccccc3C(=O)OCC)c-2cc1C,inactive,
O=C1c2ccccc2C(=O)c2c(Cl)cccc21,inactive,
O=C(Cl)C(F)(F)C(F)(F)C(F)(F)C(F)(F)C(F)(F)C(F)(F)F,,71.1 µM (active)
